Tests used:
Assay in all cases: PBM binding z-score (relative to random genomic background probes); higher = stronger binding; sequences stand for … in GC…GCGATTGACAGCGTAGAATGAAGG
[1] = system: RARb homodimer (NR concentration 270 nM)
Method in brief: (§1)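 The probes on custom Agilent 4×180K protein-binding microarrays were double-stranded, with 34-nt variable regions bearing direct-repeat seeds, single-nucleotide variants, half-site ablations and random human genomic background sequences. Incubation lasted 1 h with ligand-free nuclear receptor dimers in PBS pH 7.4, 2% milk, 0.02% Triton X-100, 1 mM DTT, 0.2 mg/mL BSA and 0.4 mg/ml salmon testes DNA. Antibodies against each partner (one per run) detected bound dimers, and fluorescence scans were regression-normalized. Binding z-scores take the random background probes as reference.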

[2] = system: RARg:RXRa (NR concentration 270 nM, RXRa partner concentration 90 nM)
Method in brief: as §1

[3] = system: RARg homodimer (NR concentration 270 nM)
Method in brief: as §1

[4] = system: RXRa DBDmut IVT, anti-RXR (DBD mutation: RXRa K156A/R161A, NR concentration 90 nM)
Method in brief: as §1

[5] = system: RXRa homodimer (NR concentration 180 nM)
Method in brief: as §1

[6] = system: THRa:RXRa (NR concentration 90 nM, RXRa partner concentration 90 nM)
Method in brief: as §1

[7] = system: THRa homodimer (NR concentration 90 nM)
Method in brief: as §1

[8] = system: VDR homodimer (NR concentration 270 nM)
Method in brief: as §1

Row | Sequence | PBM binding z-score [1] | PBM binding z-score [2] | PBM binding z-score [3] | PBM binding z-score [4] | PBM binding z-score [5] | PBM binding z-score [6] | PBM binding z-score [7] | PBM binding z-score [8]
1 | TCGAGTAGGTTAGTCGGTGCATTCAGCCAACATA | -0.0982 | -0.434 | -0.407 | 0.415 | -0.152 | -0.374 | -0.377 | 0.902
2 | CCTCGGAGGACAGAAGGTCATAGCTGTCCGCTTT | 3.97 | 4.4 | 3.92 | 0.657 | 3.43 | 2.95 | 0.318 | 1.45
3 | CCTTACGGGTCACTGGCAGGTTATAGCATTTGGA | 3.16 | 5.81 | 4.75 | 1.66 | 4.96 | 3.14 | 0.323 | 1.16
4 | TCATATAGCTAAAAGGTGAAAGTCGGTGTGGTAA | 1.42 | 0.817 | 0.551 | 0.962 | 1.4 | 0.958 | 0.0793 | -0.201
5 | GCTTGTAGATGAAGGTTAAGAAAGACTAAGCTAA | 0.181 | 0.18 | 0.177 | -0.235 | 0.368 | 0.351 | -0.694 | -0.443
6 | GATACAGGGTCCAGGCCAGAGTACGCGTATTGAT | 0.265 | 0.144 | 0.255 | -0.135 | 0.291 | -0.105 | -0.0572 | 0.607
7 | CCTGCTAGGTCATGGTCAGCTAGTCTACAGTATG | 3.22 | 4.05 | 4.82 | 1.84 | 2.76 | 3.03 | 1.25 | 0.287

From the supplement of paper PMC6555819
